Test results from PubChem BioAssay (NCATS).
Where “and” joins values, the source holds several entries; their conditions need not be identical. Equal entries are not always repeated. Records with an inconclusive call do not appear. Some structures have more than one record in an assay (separate samples or runs), and their calls can disagree. Calls of active or inactive are those of the source. Calls come from the whole dose curve; as a rule, active = well fitted inhibition curve with a large enough effect; inconclusive = small, poorly fitted or top-dose-only effect; inactive = flat fitted curve, though single readings scatter.

What was measured:
CRL-7250 = normal cell line; test: Cytotoxic Profiling of Annotated Libraries Using Quantitative High-Throughput Screening (AID 1296008); settings: Five cell lines viability, CellTiter-Glo ATP luminescence, 48-72 h; max response: hits give low values; note: potency is the fitted concentration of half-maximal effect; for max response: % is set by controls: 0 for no effect and ±100 for the full control effect
Summary of the method: (§1)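 Cells exposed to compounds for 48 or 72 hr at 37 degrees Celsius. Viability read as ATP-coupled luminescence with CellTiter-Glo after 10 min at room temperature.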

HEK293 = test: as above; settings: Five cell lines viability, CellTiter-Glo ATP luminescence, 48-72 h; max response: hits give low values
Summary of the method: as §1

HaCat [1] = test: as above; settings: Five cell lines viability, CellTiter-Glo ATP luminescence, 48-72 h; max response: hits give low values
Summary of the method: as §1

KB-3-1 = test: as above; settings: Five cell lines viability, CellTiter-Glo ATP luminescence, 48-72 h; max response: hits give low values
Summary of the method: as §1

NIH3T3 = test: as above; settings: Five cell lines viability, CellTiter-Glo ATP luminescence, 48-72 h; max response: hits give low values
Summary of the method: as §1

HACAT [2] = test: qHTS assay to identify novel small-molecules to repurpose for Merkel cell carcinoma treatment (AID 1296009); settings: MCC and control cell lines, CellTiter-Glo viability, 72 h
Summary of the method: (§2)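 Dose-response viability screen; 72 hr exposure at 37 degree celsius; CellTiter-Glo added, 10 min room temperature, luminescence read; RLUs scaled between no-cell and DMSO wells.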

HEK293T = test: as above; settings: MCC and control cell lines, CellTiter-Glo viability, 72 h; series mostly up to 44.8 µM
Summary of the method: as §2

[3] = at 44.8 µM (top of the series) unless noted
Note: nearly all actives have a fitted effect of over 60% in size.

CCn1c2ccccc2c2cc(CNC)ccc21
active: Potency (HEK293) 18.4 µM
inactive: max response (CRL-7250) -18% and 2.31% | outcome (HaCat [1]) | max response (KB-3-1) -23.4% | outcome (KB-3-1) | max response (NIH3T3) -5.49% | outcome (NIH3T3) | outcome (HACAT [2]; [3])

CC(C)N(C[C@H]1O[C@@H](n2cnc3c(N)ncnc32)[C@H](O)[C@@H]1O)C1CC(CCc2nc3ccc(C(C)(C)C)cc3[nH]2)C1 (stereo not given in full)
inactive: max response (CRL-7250) -0.229% | outcome (CRL-7250) | max response (HaCat [1]) 3.92% | outcome (HaCat [1]) | max response (KB-3-1) 5.25% | max response (NIH3T3) -7.24% and -17.7% | outcome (HACAT [2]; [3])
active: Potency (HEK293) 7.41 µM

N#Cc1ccnc(N2C(=O)CC[C@H]2C(=O)N(c2cncc(F)c2)[C@H](C(=O)NC2CC(F)(F)C2)c2ccccc2Cl)c1
inactive: max response (CRL-7250) -10.6% | max response (HEK293) -9.11% | max response (HaCat [1]) -27% | max response (KB-3-1) 1.75% | max response (NIH3T3) -4.58%
active: Potency (HEK293) 3.31 µM | Potency (HaCat [1]) 23.4 µM

Cc1onc(-c2ccccc2)c1C(=O)N[C@@H]1C(=O)N2[C@@H]1SC(C)(C)[C@@H]2C(=O)O
inactive: max response (CRL-7250) 4.38% | outcome (CRL-7250) | max response (HEK293) 3.77% and -1.97% | max response (HaCat [1]) -3.02% and -31.5% | outcome (KB-3-1) | outcome (NIH3T3)

CN(NC(=O)CC(=O)NN(C)C(=S)c1ccccc1)C(=S)c1ccccc1
active: Potency (CRL-7250) 0.066 µM | Potency (HEK293) 11.6 nM and 13.2 nM | Potency (KB-3-1) 0.0366 µM | Potency (NIH3T3) 51.7 nM and 26.3 nM
inactive: outcome (HaCat [1]) | outcome (HACAT [2]; [3])

CCN[C@@H]1C[C@H](N)[C@@H](O[C@H]2OC(CN)=CC[C@H]2N)[C@H](O)[C@H]1O[C@H]1OC[C@](C)(O)[C@H](NC)[C@H]1O
inactive: max response (CRL-7250) -13% | outcome (CRL-7250) | max response (HEK293) -0.314% | outcome (HaCat [1]) | max response (KB-3-1) 9.12% | outcome (KB-3-1) | max response (NIH3T3) -0.755% and 2.29% | outcome (HACAT [2]; [3])

C[C@]12C=CC(=O)C=C1CC[C@@H]1[C@@H]2[C@@H](O)C[C@@]2(C)[C@H]1CC[C@]2(O)C(=O)COC(=O)CCC(=O)O
inactive: max response (CRL-7250) 2.71% | max response (HEK293) -0.357% | outcome (HaCat [1]) | max response (KB-3-1) 2.8% | outcome (KB-3-1) | outcome (NIH3T3) | outcome (HACAT [2]; [3])

CCOc1ccc(-c2ccc(Cn3c(CC(C)(C)C(=O)O)c(SC(C)(C)C)c4cc(OCc5ccc(C)cn5)ccc43)cc2)cn1
inactive: max response (CRL-7250) -21.1% and -6.16% | max response (HEK293) -15.3% | outcome (HEK293) | max response (HaCat [1]) -15.9% and -11.2% | max response (KB-3-1) -5.24% | outcome (KB-3-1) | max response (NIH3T3) -6.34% | Potency (HEK293T)

CC(C)(O)CNc1nc(Nc2ccnc(C(F)(F)F)c2)nc(-c2cccc(C(F)(F)F)n2)n1
active: Potency (HEK293) 14.8 µM
inactive: max response (CRL-7250) -2.34% and 1.41% | outcome (HaCat [1]) | max response (KB-3-1) 4.85% | max response (NIH3T3) 3.44% and -5.61% | outcome (HACAT [2]; at 17.4 µM (top of the series)) | outcome (HACAT [2]; at 44.8 µM (top of the series))

OC[C@H]1O[C@@H](OCCc2ccc(O)cc2)[C@H](O)[C@@H](O)[C@@H]1O
inactive: max response (CRL-7250) 1.66% | max response (HEK293) -4.41% | outcome (HaCat [1]) | max response (KB-3-1) 7.2% and 9.78% | max response (NIH3T3) -4.78% | outcome (HACAT [2]; [3])

CCC[C@@H]1C[C@@H](C(=O)N[C@@H]([C@H]2O[C@H](SC)[C@H](OP(=O)(O)O)[C@@H](O)[C@H]2O)[C@H](C)Cl)N(C)C1
inactive: max response (CRL-7250) -7.94% | max response (HEK293) -4.58% | max response (HaCat [1]) 4.98% | max response (KB-3-1) -22.3% and -12.7% and 0.837% | outcome (NIH3T3)

CC(CCC1(O)OC2CC3C4CCC5CC(O[C@@H]6O[C@H](CO)[C@@H](O)[C@H](O)[C@H]6O[C@@H]6OC[C@@H](O)[C@H](O)[C@H]6O)C(O)CC5(C)C4CCC3(C)C2C1C)CO[C@@H]1O[C@H](CO)[C@@H](O)[C@H](O)[C@H]1O (stereo not given in full)
inactive: max response (CRL-7250) -0.157% | outcome (HEK293) | outcome (HaCat [1]) | outcome (KB-3-1) | outcome (NIH3T3) | outcome (HACAT [2]; [3]) inactive [at 9.27 µM] | outcome (HEK293T) inactive [at 9.27 µM]

CC(=O)C1CCC2(C)C3=C(CCC12C)C1(C)CCC(=O)C(C)(C)C1CC3 (stereo not given)
inactive: max response (CRL-7250) -8.18% | outcome (HEK293) | outcome (HaCat [1]) | outcome (KB-3-1) | max response (NIH3T3) -0.504% | outcome (HACAT [2]; [3]) | Potency (HEK293T)

CC12CCC3C(C)(C)C(O)CCC3(C)C1Cc1c(oc(C(=O)O)cc1=O)O2 (stereo not given)
inactive: outcome (CRL-7250) | outcome (HEK293) | outcome (HaCat [1]) | outcome (KB-3-1) | max response (NIH3T3) 1.94% | outcome (HACAT [2]; [3]) | Potency (HEK293T)

C=C1CC[C@@H]2[C@](C)(CO[C@@H]3O[C@H](CO)[C@@H](O)[C@H](O)[C@H]3O)CCC[C@@]2(C)[C@@H]1CCC1=CCOC1=O
inactive: outcome (CRL-7250) | outcome (HEK293) | outcome (HaCat [1]) | max response (KB-3-1) 2.64% | outcome (NIH3T3) | outcome (HACAT [2]; [3]) inactive [at 17.4 µM] | Potency (HEK293T)

C[C@@H]1O[C@@H](O[C@H]2[C@H](O)[C@@H](C(=O)O)O[C@@H](O[C@H]3CC[C@@]4(C)C(CC[C@]5(C)C4CC=C4C6CC(C)(C)CC[C@]6(C(=O)O)CC[C@]45C)C3(C)C)[C@@H]2O[C@@H]2O[C@H](CO)[C@@H](O)[C@H](O)[C@H]2O)[C@H](O)[C@H](O)[C@H]1O (stereo not given in full)
inactive: outcome (CRL-7250) | outcome (HEK293) | outcome (HaCat [1]) | outcome (KB-3-1) | max response (NIH3T3) 1.81% | outcome (HACAT [2]; [3]) inactive [at 9.27 µM] | outcome (HEK293T) inactive [at 9.27 µM]

COc1ccc([C@H]2Cc3cccc(O)c3C(=O)O2)cc1
inactive: max response (CRL-7250) -7.43% | outcome (HEK293) | outcome (HaCat [1]) | max response (KB-3-1) 9.62% | outcome (NIH3T3) | outcome (HACAT [2]; [3]) | Potency (HEK293T)

CC1(C)CC[C@]2(C(=O)O[C@@H]3O[C@H](CO)[C@@H](O)[C@H](O)[C@H]3O)CC[C@]3(C)C(=CCC4[C@@]5(C)C[C@@H](O)[C@H](O)[C@@](C)(CO)C5CC[C@]43C)C2C1 (stereo not given in full)
inactive: max response (CRL-7250) 1.73% | outcome (HEK293) | outcome (HaCat [1]) | outcome (KB-3-1) | max response (NIH3T3) -1.65% | outcome (HACAT [2]; [3]) inactive [at 17.4 µM] | Potency (HEK293T)
